Consider 40 molecules from PubChem BioAssay (NCATS).

Results filed as inconclusive are left out. Entries that show only a call come without a potency. Activity calls are given as the source filed them. Calls come from the whole dose curve; as a rule, active = well fitted cell-killing curve with a large enough effect; inconclusive = small, poorly fitted or top-dose-only effect; inactive = flat fitted curve, though single readings scatter.
Potency is the fitted concentration of half-maximal effect.

The nature of the test: qHTS of pediatric cancer cell lines to identify multiple opportunities for drug repurposing: Primary screen for BT-12 cells (AID 1347101). Note: nearly all actives have a fitted effect of over 25% in size. The conditions noted are these: BT-12 viability, CellTiter-Glo luminescence, 48 h; series mostly up to 57.3 µM. The source says:
Drug repurposing or repositioning has been offered as a strategy for drug development in oncology programs. This approach has special potential for childhood cancers and other rare or orphan diseases, where the expected return on new drug development has been a disincentive to pharmaceuticals.
In this project we exploit the poly-pharmacology of drugs to discover new indications via phenotypic screening of a panel of 19 well-characterized cell lines derived from solid tumors seen in children and adolescents. The goal is to identify approved drugs with previously unrecognized anticancer properties that has the potential to reveal new mechanisms and biological processes involved in carcinogenesis or drug resistance. We employed a titration-based paradigm (quantitative high-throughput screening or qHTS), where all compounds were tested at multiple concentrations for their effect on cell viability. Concentration-response curves (CRCs) were derived directly from the primary screen, and both potency and efficacy values were used to identify compounds with robust bioactivity profiles. We screened the NIH Chemical Genomics Center (NCGC) Pharmaceutical Collection (NPC) and Mechanism Interrogation Plate (MIPE) small molecule collections of approved and investigational compounds against these cell lines; and measured metabolically active cells after 48 hours of compound treatment as a proxy for cell viability.
Assay Submitter: Nathalia J. Martinez, National Center for Advancing Translational Sciences, National Institutes of Health, Rockville, MD, USA; email: natalia.martinez@nih.gov
[1] Shen, M et al. Quantitative high-throughput phenotypic screening of pediatric cancer cell lines identifies multiple opportunities for drug repurposing. Oncotarget 2017 Dec 19;9(4):4758-4772. PMID 29435139.
The cells were obtained from University of North Carolina (UNC), Pediatric Preclinical Testing Program (PPT), and Coriell Institute (CI).
qHTS cell viability assay:
Cells were assayed in growth media at a density of 500-1,000 cells/well. Five microliters of cells were dispensed into 1,536-well, white, solid-bottom, TC-treated plates (Greiner Bio One) using a multidrop dispenser and incubated at 37 degrees C, 5% CO2, under a humidified atmosphere for 5 hours. Twenty-three nanoliters of compounds and controls (neutral control DMSO or positive control bortezomib at final concentration of 2.3 µM) were subsequently transferred by Kalypsys pintool. For primary screens, the MIPE collection was tested at 11-point dilutions (final concentrations range from 0.78 nM to 46 µM) and the NPC collection at 8-point dilutions (final concentrations range from 0.59 nM to 46 µM). Compounds tested in follow-up screens were assayed at 11-point dilutions. Cells were incubated for 48 hours, followed by addition of 3 µL of CellTiter-Glo (Promega). After a 15 min incubation at room temperature, samples were analyzed for luminescence intensity using a ViewLux High-throughput CCD imager equipped with clear filters.
On the technique in general: Quantitative high-throughput screening tests each substance at several concentrations.
In the case of `CCCC(C)C1(CC)C(=O)N=C(S)NC1=O` (stereo not given), the Potency result was “inactive”.

As to `COc1ccc(CN2CCNCC2)c(OC)c1OC`, the Potency entry was “inactive”.

For `CCOC(=O)c1ncn2c1CN(C)C(=O)c1c(I)cccc1-2`, the Potency result was “inactive”.

For `NC(=O)CN1CCCC1=O`, the Potency result was “inactive”.

Consider `CCNc1nc(Cl)nc(NCC)n1`, for which the Potency entry is “inactive”.

With `CN(C)CCc1c[nH]c2ccccc12`, the Potency entry is “inactive”.

For `CCC1(CC)C(=O)NC(=O)NC1=O`, the Potency entry is “inactive”.

Take `O=C(N[C@H]1N=C(c2ccccc2F)c2cccc3c2N(CC3)C1=O)c1cc2ccccc2[nH]1`: the Potency result is “inactive”.

Take `CCS(=O)(=O)C(C)(C)S(=O)(=O)CC`: the Potency entry is “inactive”.

With `C[C@]12CC[C@H]3[C@@H](CCC4=CC(=O)CC[C@@H]43)[C@@H]1CC[C@@H]2O`, the Potency entry was “inactive”.

Take `O=C1CN2CCOC2(c2ccccc2Cl)c2cc(Cl)ccc2N1` (stereo not given): the Potency entry is “inactive”.

Consider `CC[n+]1c(-c2ccccc2)c2cc(N)ccc2c2ccc(N)cc21`, for which the Potency was 3.09 µM (active).

As for `CCOC(=O)NC(O)C(Cl)(Cl)Cl` (stereo not given), the Potency result was “inactive”.

As to `Cc1nnc2n1-c1sc(CCC(=O)N3CCOCC3)cc1C(c1ccccc1Cl)=NC2`, the Potency entry is “inactive”.

As for `COCC(=O)N(c1c(C)cccc1C)C(C)C(=O)OC` (stereo not given), the Potency entry is “inactive”.

On to `CCCCCCCCCCCC[N+](C)(C)CCOc1ccccc1`, for which the Potency is 24.6 µM (active).

With `CN1[C@@H]2CC[C@H]1CC(OC(=O)c1cc(Cl)cc(Cl)c1)C2` (stereo not given in full), the Potency result is “inactive”.

For the molecule `CN1C(=O)CN=C(c2ccccc2)c2cc(Cl)ccc21`, the Potency result was “inactive”.

As for `COc1cc(CC(C)N)cc2c1OCO2` (stereo not given), the Potency result is “inactive”.

Consider `CC(C)=C[C@@H]1[C@@H](C(=O)OCc2coc(Cc3ccccc3)c2)C1(C)C`, for which the Potency result is “inactive”.

With `CCN(CC)C(C)C(=O)c1ccccc1` (stereo not given), the Potency result is “inactive”.

Regarding `O=C(CCCCl)c1ccc(F)cc1`, the Potency entry is “inactive”.

On to `CCN(Cc1ccc(Cl)nc1)/C(=C/[N+](=O)[O-])NC`, for which the Potency entry was “inactive”.

For `CC[C@H](O)C(C[C@H](C)N(C)C)(c1ccccc1)c1ccccc1`, the Potency result is “inactive”.

For `COP(=O)(OC)C(O)C(Cl)(Cl)Cl` (stereo not given), the Potency entry is “inactive”.

In the case of `CC(C)(C)OC(=O)c1ncn2c1[C@@H]1CCCN1C(=O)c1c(Br)cccc1-2`, the Potency result is “inactive”.

As for `CNC(=O)Oc1cccc2ccccc12`, the Potency result is “inactive”.

On to `CCOC(C(=O)OCCN(C)C)(c1ccccc1)c1ccccc1`, for which the Potency result was “inactive”.

Turning to `O=C(CBr)Nc1ccc(Cl)cc1C(=O)c1ccccc1F`, the Potency entry is “inactive”.

In the case of `COC(=O)C1=CCCN(C)C1`, the Potency entry is “inactive”.

Take `CCC(OC(C)=O)C(CC(C)NC)(c1ccccc1)c1ccccc1` (stereo not given): the Potency is 35.9 µM (active).

As to `Cc1ccc(N=CN(C)C=Nc2ccc(C)cc2C)c(C)c1`, the Potency entry is “inactive”.

In the case of `O=c1n(Cl)c(=O)n(Cl)c(=O)n1Cl`, the Potency entry is “inactive”.

Regarding `CCN(CC)CCOC(=O)C(C)(c1ccccc1)c1ccccc1`, the Potency result was “inactive”.

As for `CN1C(=O)CN=C(c2ccccc2)c2cc([N+](=O)[O-])ccc21`, the Potency result is “inactive”.

On to `CN1C2CCC(C)(C)C1CC(OC(=O)C(O)(c1cccs1)c1cccs1)C2` (stereo not given), for which the Potency entry is “inactive”.

With `C[C@H](N)[C@H](O)c1ccc(O)c(O)c1`, the Potency entry was “inactive”.

Consider `NCc1cccnc1`, for which the Potency entry was “inactive”.

On to `CC1N=C(N)OC1c1ccccc1` (stereo not given), for which the Potency entry was “inactive”.

In the case of `C[C@]12CC[C@H]3[C@@H](CCC4=CC(=O)CC[C@@]43C)[C@@H]1CC[C@@H]2C(=O)O`, the Potency result was “inactive”.
